# In PubChem BioAssay (NCATS):
# “And” between values parts separate entries of the source, which are not always exact repeats. Equal values may be shown once. Records with an inconclusive call do not appear. The source made the active and inactive calls. Unless noted, the call rests on the fitted dose curve; in most records, active means well fitted curve in the direction sought with a large enough effect; inconclusive means small, poorly fitted or top-dose-only effect, or another doubt; inactive means no such curve, though single readings can be large; an effect the other way counts as inactive or inconclusive.
# Legend:
# [1] = qHTS Assay for Identifying Gametocytocidal Compounds (AID 743244);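 further: on the % scale 0 is the no-effect control and ±100 the full control effect; actives lower the fluorescent signal which means gametocytes are killed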; conditions: P. falciparum 3D7 stage III-V gametocytes, alamarBlue, 72 h; max response: stronger effect = lower value
# Procedure, shortened: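 In this qHTS viability screen, late-stage 3D7 gametocytes are incubated with compound for 72 h, then with alamarBlue for 24 h; reduced resorufin fluorescence marks killing.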
# [2] = qHTS profiling for inhibitors of Plasmodium falciparum (3D7) proliferation (AID 743322; call rule not given here;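 further: infected erythrocytes exposed to compound for 72 h before lysis; 100% = DMSO vehicle wells and 0% = 0.29 µM artemisinin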); conditions: P. falciparum 3D7 proliferation; at 28.7 µM (top of the series) unless noted
# Procedure, shortened: (§1)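 Parasite DNA was quantified by SYBR Green I fluorescence (ex 485, em 535 nm) after overnight lysis in saponin/Triton buffer at room temperature. Cultures at 0.3% parasitemia and 2.5% hematocrit were first exposed to compound for 72 h at 37 C; signals were normalised to artemisinin (0.29 uM) and vehicle wells.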
# [3] = qHTS profiling for inhibitors of Plasmodium falciparum (DD2) proliferation (AID 743323; call rule not given here); conditions: lower = more inhibition; at 28.7 µM (top of the series) unless noted
# Procedure, shortened: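 P. falciparum Dd2-infected erythrocytes (0.3% parasitemia, 2.5% hematocrit) exposed 72 h at 37 C, 5% CO2. Lysis with SYBR Green, overnight at room temperature, fluorescence 485/535 nm; normalized to 0.29 uM artemisinin and DMSO.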
# [4] = qHTS profiling for inhibitors of Plasmodium falciparum (HB3) proliferation (AID 743324); conditions: Plasmodium falciparum HB3 blood-stage proliferation; at 28.7 µM (top of the series) unless noted;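 further: 100% = DMSO vehicle wells and 0% = artemisinin-treated control wells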
# Procedure, shortened: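 SYBR Green fluorescence (485 ex/535 em) of lysed cultures, incubated overnight at room temperature in the dark, quantifies parasite DNA. Infected erythrocytes at 0.3% parasitemia and 2.5% hematocrit were exposed 72 h; values normalized to DMSO and 0.29 uM artemisinin controls.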
# [5] = qHTS profiling of the MIPE4 collection as inhibitors of Plasmodium falciparum (3D7) proliferation (AID 743344; call rule not given here;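 further: scaled between DMSO vehicle wells and 0.29 µM artemisinin as full inhibition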); conditions: P. falciparum 3D7 in erythrocytes, SYBR Green DNA fluorescence, 72 h; at 28.5 µM (top of the series) unless noted
# Procedure, shortened: as §1
# [6] = qHTS profiling of the MIPE4 collection as inhibitors of Plasmodium falciparum (DD2) proliferation (Rep 2) (AID 743346; call rule not given here); conditions: P. falciparum Dd2 in erythrocytes, SYBR Green DNA, 72 h; at 28.5 µM (top of the series) unless noted
# Procedure, shortened: as §1
# [7] = qHTS profiling of the MIPE4 collection as inhibitors of Plasmodium falciparum (HB3) proliferation (AID 743347; call rule not given here;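 further: plate controls were DMSO vehicle wells for no effect and artemisinin wells for full effect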); conditions: P. falciparum HB3 in erythrocytes, SYBR Green DNA, 72 h; at 28.5 µM (top of the series) unless noted
# Procedure, shortened: as §1
# [8] = Cell Proliferation Assay Versus the ED40515 IL2 Dependent ATL cell lines (AID 1053195; calls by dose curve); conditions: ED40515 IL2-dependent ATL cells
# Procedure, shortened: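 CellTiter-Glo luminescence (15 min, RT) measured viability after 48 hours at 37C; cells were ED40515 +IL2, 1000/well, in phenol red-free RPMI with 5% FBS. Controls: DMSO and 9.2 uM bortezomib.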
# [9] = qHTS for Activators of Parkin Expression: LOPAC Validation Assay (NLuc Reporter) (AID 720572;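 further: 0% = DMSO and 100% = positive control compound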)
# Procedure, shortened: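 Cells harboring the Parkin-promoter coincidence reporter were treated for 24 h at seven concentrations. NLuc output was measured sequentially after the FLuc channel and scaled between DMSO and positive control values.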
# [10] = qHTS for Activators of Parkin Expression: LOPAC Validation Assay (FLuc Reporter) (AID 720573;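 further: 0% = DMSO and 100% = positive control compounds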)
# Procedure, shortened: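 FLuc signal from Parkin-promoter coincidence reporter neuronal cells, normalized to DMSO and positive control (100%). Cells (1,500/well) pre-incubated 24 h, then exposed to LOPAC compounds in 7-point dose response for 24 h at 37 C, 5% CO2.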
# [11] = qHTS assay for small molecule agonists of the antioxidant response element (ARE) signaling pathway measured by Nrf2-dependant transcriptional activity (AID 720636; active means well fitted curve in the direction sought with a large enough effect in the repeat runs; an effect the other way counts as inactive or inconclusive;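 further: HepG2 cells with an ARE-driven luciferase reporter; % of control where 0% means no effect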)
# Procedure, shortened: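 First, ARE-luc HepG2 cells attached for 6 hr at 37 C in 1% dialyzed FBS medium. Next, compound or DMSO was added and incubated 16 hr. Finally, ONE-Glo reagent was added and luminescence measured after 30 min.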
# [12] = qHTS assay for small molecule agonists of the antioxidant response element (ARE) signaling pathway measured by Nrf2-dependant transcriptional activity - cell viability counter screen (AID 720653; active means well fitted curve in the direction sought with a large enough effect in the repeat runs; an effect the other way counts as inactive or inconclusive; further: on the % scale 0 is the no-effect control and ±100 the full control effect); conditions: ARE-bla HepG2 viability, CellTiter-Glo ATP luminescence, 16 h; stronger effect = lower value
# Procedure, shortened: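 ARE-bla HepG2 cells (2,000/well) rested 5 hrs at 37C/5% CO2, then exposed to compounds in DMSO for 16 hrs. Viability was read in the same wells as intracellular ATP by luminescence, 30 min at room temperature after reagent addition.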
# [13] = target: T1, Hexokinase-4 (Homo sapiens) + Glucokinase regulatory protein (Homo sapiens) (UniProt P35557+Q14397); experiment: qHTS assay for inhibitors of recombinant human GCK-GKRP interaction: Diaphorase-coupled assay (AID 743205)
# Procedure, shortened: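 A kinetic fluorescence read (Ex 525/Em 590 nm, every minute for 30 minutes) tracked resorufin from a G6PDH-diaphorase coupled GCK reaction. It contained 10 nM GST-GCK, 10 nM FLAG-GKRP, 5 mM glucose, 0.4 mM ATP in Hepes pH 7.6. Normalized to with/without-enzyme DMSO controls.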
# [14] = target: T1, Hexokinase-4 (Homo sapiens) + Glucokinase regulatory protein (Homo sapiens); experiment: qHTS assay for inhibitors of recombinant human GCK-GKRP interaction: ADP-Glo assay (AID 743206);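 further: plate controls were DMSO plus enzyme for no effect and no enzyme for full effect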
# Procedure, shortened: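 Pin-transferred compounds meet a 15 nM GST-GCK/15 nM FLAG-GKRP/2 uM S6P mix (dispense concentrations). ATP is then added to 0.4 mM final with 5 mM glucose, and the reaction runs 60 min at room temperature. ADP is quantified luminescently.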
# [15] = target: T1, Hexokinase-4 (Homo sapiens) + Glucokinase regulatory protein (Homo sapiens); experiment: qHTS assay for inhibitors of recombinant human GCK-GKRP interaction: HTRF assay (AID 743207);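 further: 0% = DMSO with GCK present and -100% = DMSO wells lacking GCK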
# Procedure, shortened: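 After 60 min equilibration at room temperature with anti-FLAG XL665 and anti-GST antibodies, FRET ratio (665/615 nm, excitation 320 nm) was read. Proteins: GST-GCK and FLAG-GKRP, each 5 nM, plus 2 uM S6P, pH 7.1 buffer; GCK-free wells define minimum signal.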
# [16] = qHTS assay for cell viability of HEK293 cells (AID 743288); conditions: ATP luminescence (CellTiter-Glo), 18 h; max response: stronger effect = lower value; further: on the % scale 0 is the no-effect control and ±100 the full control effect; nearly all actives have a fitted effect of over 50% in size
# Procedure, shortened: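 Readout is luciferase-coupled ATP content (CellTiter-Glo luminescence, 30 min room temperature) as a measure of metabolically competent cells. Parental HEK293 cells were plated 5 h or more before compound addition, then treated 18 h at 37 C.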
# [17] = qHTS assay for cell viability of the p53RE-bla HCT-116 cell line (AID 743292); further: on the % scale 0 is the no-effect control and ±100 the full control effect; nearly all actives have a fitted effect of over 55% in size
# Procedure, shortened: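 Quantitative high-throughput format: compounds in DMSO were pinned onto p53RE-bla HCT-116 cells (4,000/well) and incubated 16 h at 37 C. Total intracellular ATP, read by CellTiter-Glo luminescence, reflects viable cell number.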
# [18] = qHTS profiling of the MIPE4 collection as inhibitors of Plasmodium falciparum (DD2) proliferation (AID 743345; call rule not given here); conditions: P. falciparum Dd2 in erythrocytes, SYBR Green DNA, 72 h; at 28.5 µM (top of the series) unless noted
# Procedure, shortened: as §1
# [19] = Cell Proliferation Assay Versus the ED40515 IL2 Independent ATL cell lines (AID 1053194; calls by dose curve); conditions: ED40515 IL2-independent ATL cells
# Procedure, shortened: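 CellTiter-Glo luminescence, read after 15 min at RT, gave viability of IL-2-free ED40515 cells (1000/well, RPMI plus 5% FBS) following 48 h drug exposure at 37C. Control wells held DMSO or 9.2 uM bortezomib.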
# [20] = qHTS assay for small molecule antagonists of the retinoid-related orphan receptor gamma (ROR-gamma) signaling pathway - cell viability counter screen (AID 720652; active means well fitted curve in the direction sought with a large enough effect in the repeat runs; an effect the other way counts as inactive or inconclusive;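 further: CHO reporter cells with doxycycline-induced ROR-gamma expression; compound exposure lasted 16 hr before ATP read; on the % scale 0 is the no-effect control and ±100 the full control effect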)
# Procedure, shortened: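 Steps: seed CHO cells bearing TET-inducible ROR and ROR response element-luciferase; rest 5 hr at 37 C; add compound, then doxycycline; incubate 16 hr; add CellTiter-Glo and read luminescence as ATP-based viability.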
# T1 sequence (P35557 whole entry, looked up): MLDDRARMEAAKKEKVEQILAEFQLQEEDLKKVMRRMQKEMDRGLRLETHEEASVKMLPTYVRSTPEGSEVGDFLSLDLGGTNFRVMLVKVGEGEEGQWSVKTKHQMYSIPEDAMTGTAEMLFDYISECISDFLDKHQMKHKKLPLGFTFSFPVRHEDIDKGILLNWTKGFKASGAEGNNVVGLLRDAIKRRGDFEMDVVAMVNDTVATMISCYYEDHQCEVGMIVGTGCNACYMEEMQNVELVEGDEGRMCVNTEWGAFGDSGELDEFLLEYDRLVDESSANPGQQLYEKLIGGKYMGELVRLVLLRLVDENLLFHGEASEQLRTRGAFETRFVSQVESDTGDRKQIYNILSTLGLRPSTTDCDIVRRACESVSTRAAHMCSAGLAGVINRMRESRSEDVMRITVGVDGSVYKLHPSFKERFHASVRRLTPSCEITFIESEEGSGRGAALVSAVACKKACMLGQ
# T1 sequence (Q14397 whole entry, looked up): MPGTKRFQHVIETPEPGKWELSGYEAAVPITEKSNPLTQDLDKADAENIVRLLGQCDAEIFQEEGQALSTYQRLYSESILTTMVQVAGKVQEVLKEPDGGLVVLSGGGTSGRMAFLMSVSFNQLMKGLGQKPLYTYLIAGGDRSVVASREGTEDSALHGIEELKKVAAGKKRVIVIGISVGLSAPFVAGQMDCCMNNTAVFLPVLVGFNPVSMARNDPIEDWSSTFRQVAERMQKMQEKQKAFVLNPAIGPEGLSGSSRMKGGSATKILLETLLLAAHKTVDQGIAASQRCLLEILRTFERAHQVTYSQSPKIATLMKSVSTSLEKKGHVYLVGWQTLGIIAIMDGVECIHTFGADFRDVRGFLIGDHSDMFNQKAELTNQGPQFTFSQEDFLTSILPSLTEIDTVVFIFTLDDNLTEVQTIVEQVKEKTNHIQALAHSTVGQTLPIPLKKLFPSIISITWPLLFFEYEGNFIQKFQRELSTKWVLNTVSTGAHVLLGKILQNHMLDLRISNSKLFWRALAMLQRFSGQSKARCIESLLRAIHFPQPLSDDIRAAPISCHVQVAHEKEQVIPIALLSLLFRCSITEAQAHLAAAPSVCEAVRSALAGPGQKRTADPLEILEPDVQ
structure (smiles),measurement,setting,value
O=C(C1CC1)N1CC[C@@H](Cn2c(-c3ccc(-c4ccc5occc5c4)cc3)nc3cnccc32)C1,max response,[1],-18.8% (inactive)
same,remaining parasite growth % (stronger effect = lower value),[2],74.3%
same,"activity, percent of control",[3],74.7%
same,"remaining proliferation (% of control), lower = more inhibition",[4],55.2%
same,"parasite growth, % of DMSO control",[5],35%
same,"parasite growth, % of control (lower = inhibition)",[6],46.6%
same,"growth, % of control",[7],21.9%
same,Potency,[8],16.6 µM (active)
C[C@]12CCC(=O)C=C1CC[C@@H]1[C@@H]2[C@@H](O)C[C@@]2(C)[C@H]1CC[C@]2(O)C(=O)CO,Potency,[9],inactive
same,outcome,[10],inactive
same,outcome,[11],inactive
same,max response,[12],-2.33% (inactive)
same,outcome,[13],inactive
same,outcome,[14],inactive
same,outcome,[15],inactive
same,max response,[1],5.84% (inactive) and 30.7% (inactive)
same,max response,[16],-17.5% (inactive)
same,Potency,[17],inactive
same,remaining parasite growth % (stronger effect = lower value),[2],98.9%
same,"activity, percent of control",[3],92.4%
O=C(NOC[C@H](O)CO)c1ccc(F)c(F)c1Nc1ccc(I)cc1F,max response,[1],24.9% (inactive)
same,"activity, percent of control",[3],98.3%
same,"parasite growth, % of DMSO control",[5],86.4%
same,"parasite growth remaining, % of DMSO control (lower = more inhibition)",[18],102%
same,"parasite growth, % of control (lower = inhibition)",[6],95.7%
same,"growth, % of control",[7],97.2%
same,Potency,[19],33.2 µM (active)
O=c1ncn2nc(Sc3ccc(F)cc3F)ccc2c1-c1c(Cl)cccc1Cl,max response,[1],5.63% (inactive)
same,remaining parasite growth % (stronger effect = lower value),[2],32.8%
same,"activity, percent of control",[3],80.3%
same,"remaining proliferation (% of control), lower = more inhibition",[4],23.8%
same,"parasite growth remaining, % of DMSO control (lower = more inhibition)",[18],76.3%
same,"parasite growth, % of control (lower = inhibition)",[6],18.7%
same,"growth, % of control",[7],13.6%
same,Potency,[8],16.6 µM (active)
COc1ccc(COc2cc3oc(=O)c4cc(C(C)O)ccc4c3cc2OC)cc1 (stereo not drawn),max response,[1],29.9% (inactive)
same,remaining parasite growth % (stronger effect = lower value),[2],75.7%
same,"activity, percent of control",[3],22%
same,"remaining proliferation (% of control), lower = more inhibition",[4],74.7%
same,"parasite growth, % of control (lower = inhibition)",[6],27.3%
same,"growth, % of control",[7],46.1%
same,Potency,[8],18.7 µM (active)
CC(=O)Oc1ccccc1C(=O)O,Potency,[9],inactive
same,outcome,[10],inactive
same,outcome,[11],inactive
same,outcome,[20],inactive
same,max response,[12],-2.6% (inactive) and -0.828% (inactive) and 18.8% (inactive)
same,outcome,[13],inactive
same,outcome,[14],inactive
same,outcome,[15],inactive
same,max response,[1],-2.57% (inactive) and 13.2% (inactive)
same,max response,[16],-2.25% (inactive) and -4.16% (inactive) and -2.23% (inactive)
same,Potency,[17],inactive
same,"parasite growth remaining, % of DMSO control (lower = more inhibition)",[18],90.5%
same,"parasite growth, % of control (lower = inhibition)",[6],90.6%
same,"growth, % of control",[7],94.6%
O=c1[nH]cnc2[nH]ncc12,Potency,[9],inactive
same,outcome,[10],inactive
same,outcome,[11],inactive
same,outcome,[20],inactive
same,max response,[12],-4.44% (inactive)
same,outcome,[13],inactive
same,outcome,[14],inactive
same,outcome,[15],inactive
same,max response,[16],10.5% (inactive)
same,Potency,[17],inactive
CC[C@@H](C)[C@H](NC(=O)[C@H](CC1CCCCC1)NC(=O)c1ccno1)C(=O)N1CCC2(CCc3ccccc32)CC1,remaining parasite growth % (stronger effect = lower value),[2],-1.46%
same,"activity, percent of control",[3],-0.289%
same,"remaining proliferation (% of control), lower = more inhibition",[4],-0.621%
same,"parasite growth, % of DMSO control",[5],5.26%
same,"parasite growth, % of control (lower = inhibition)",[6],14%
same,"growth, % of control",[7],5.03%
same,Potency,[19],10.5 µM (active)
O=C(OCC#CCSc1nnc(-c2ccc3ccccc3c2)o1)c1cc2ccccc2s1,max response,[1],9.28% (inactive)
same,remaining parasite growth % (stronger effect = lower value),[2],117%
same,"activity, percent of control",[3],105%
same,"remaining proliferation (% of control), lower = more inhibition",[4],125%
same,Potency,[8],11.8 µM (active)
